For part of these data: Measured potencies and affinities stand elsewhere. Active and inactive are the calls of the source.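 The calls were made as follows, unless noted: active = dose curve with midpoint inside tested range, moderate steepness, plateau gap beyond fit error, low compound glow and bead-link interference; inactive = the rest.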
What was measured:
[1] = biological target: Cell division control protein 42 homolog (Homo sapiens) (UniProt P60953); test: activated mutant Cdc42 GTP-binding inhibitors, dose response, biochemical, multiplex bead flow cytometry, Bodipy-FL-GTP (AID 1333;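 active = fitted half-maximal concentration within the tested dose range, moderate curve steepness, a statistically real signal drop, and little compound fluorescence or tag-binding interference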); conditions: bead-based flow cytometry; series mostly up to 100 µM
[2] = biological target: Cell division control protein 42 homolog (Homo sapiens) (UniProt P60953); test: wildtype Cdc42 GTP-binding inhibitors, dose response, biochemical, multiplex bead flow cytometry, Bodipy-FL-GTP (AID 1334;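 active = fitted half-maximal concentration within the tested range, moderate curve steepness, significant signal drop, and little compound fluorescence or bead-linkage interference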); conditions: bead-based flow cytometry, Bodipy-FL-GTP binding to GST-Cdc42; at 100 µM (top of the series) unless noted
[3] = biological target: GTPase HRas (Homo sapiens) (UniProt P01112); test: inhibitors of GTP binding to wildtype Ras, dose response, biochemical, multiplex bead flow cytometry (AID 1335;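 active = fitted half-maximal concentration within 10 nM to 100 µM, steepness 0.5 to 2, significant signal drop, low assay interference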); conditions: bead-based flow cytometry, Bodipy-GTP binding to GST-Ras; at 100 µM (top of the series) unless noted
[4] = system: Ras-related protein Rab-7a (dog), GTP binding; test: Rab7 GTP binding inhibitors, potency, dose response, biochemical, wildtype, multiplex bead flow cytometry (AID 1336; call rule not given here); conditions: bead-based flow cytometry, fluorescent GTP binding to Rab7; series mostly up to 100 µM
[5] = biological target: Ras-related C3 botulinum toxin substrate 1 (Homo sapiens) (UniProt P63000); test: wildtype Rac1 GTP binding inhibitors, dose response, biochemical, multiplex bead flow cytometry (AID 1340); conditions: GST-Rac1 beads, Bodipy-FL-GTP binding; at 100 µM (top of the series) unless noted
[6] = biological target: GTPase HRas (Homo sapiens) (UniProt P01112); test: activated Ras mutant GTP binding inhibitors, dose response, biochemical, multiplex bead flow cytometry (AID 1341;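 active = dose-response curve with midpoint inside the tested range, moderate steepness, significant amplitude and little compound fluorescence or bead-attachment interference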;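 also: GST-tagged constitutively activated Ras mutant immobilized on beads and multiplexed with other GTPases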); conditions: bead-based flow cytometry, Bodipy-FL-GTP binding; series mostly up to 100 µM

Chain of GTPase HRas (Homo sapiens) (P01112 whole entry, looked up): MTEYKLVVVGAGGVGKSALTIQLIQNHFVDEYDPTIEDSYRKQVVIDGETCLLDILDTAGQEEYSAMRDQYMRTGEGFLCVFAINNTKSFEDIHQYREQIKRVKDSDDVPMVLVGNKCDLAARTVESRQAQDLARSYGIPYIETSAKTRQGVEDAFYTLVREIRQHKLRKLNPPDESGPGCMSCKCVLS
Chain of Cell division control protein 42 homolog (Homo sapiens) (P60953 whole entry, looked up): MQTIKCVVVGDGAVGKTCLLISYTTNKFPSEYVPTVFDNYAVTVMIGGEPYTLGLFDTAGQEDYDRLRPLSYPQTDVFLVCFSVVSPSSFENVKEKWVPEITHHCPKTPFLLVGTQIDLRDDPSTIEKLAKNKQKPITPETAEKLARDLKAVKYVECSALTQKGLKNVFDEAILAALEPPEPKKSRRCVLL

For `Cn1c(SCC(=O)Nc2cccc(Br)c2)nnc1-c1cc2ccccc2o1`, the outcome [1] was “inactive”, the fluorescence, percent of control (lower = inhibition) [2] was 101% and the GTP binding, percent of control [3] was 189%. The outcome [4] was “inactive”, the GTP binding signal, raw median fluorescence (lower = inhibition) (MCF (arbitrary fluorescence units)) [5] was 180 and the outcome [6] was “inactive”.
With `Cc1ccn2c(NCc3ccc4c(c3)OCO4)c(-c3ccc(O)cc3)nc2c1` the outcome [1] was “inactive”, the fluorescence, percent of control (lower = inhibition) [2] was 60.4% and the GTP binding, percent of control [3] was 75%. For the same compound, the outcome [4] was “inactive”, the GTP binding signal, raw median fluorescence (lower = inhibition) (MCF (arbitrary fluorescence units)) [5] was 0 and the outcome [6] was “inactive”.
In the case of `Cc1ccc(Nc2c(F)c(F)c(F)c(F)c2C(=O)O)cc1`, the outcome [1] was “inactive”, the fluorescence, percent of control (lower = inhibition) [2] was 84.8% and the GTP binding, percent of control [3] was 106%. For the same compound, the outcome [4] was “inactive”, the GTP binding signal, raw median fluorescence (lower = inhibition) (MCF (arbitrary fluorescence units)) [5] was 74 and the outcome [6] was “inactive”.
`Cc1ccccc1-n1c(SCc2c(C)noc2C)nnc1-c1cccnc1` was tested, and the outcome [1] was “inactive”, the fluorescence, percent of control (lower = inhibition) [2] was 104% and the GTP binding, percent of control [3] was 179%. For the same compound, the outcome [4] was “inactive”, the GTP binding signal, raw median fluorescence (lower = inhibition) (MCF (arbitrary fluorescence units)) [5] was 195 and the outcome [6] was “inactive”.
`COc1cccc(N=Nc2c(N)[nH]n3c(=O)c4c(nc23)CCCC4)c1` was tested, and the outcome [1] was “inactive”, the fluorescence, percent of control (lower = inhibition) [2] was 29.6% and the GTP binding, percent of control [3] was 66.9%. For the same compound, the outcome [4] was “inactive”, the GTP binding signal, raw median fluorescence (lower = inhibition) (MCF (arbitrary fluorescence units)) [5] was 151 and the outcome [6] was “inactive”.
`COc1cc2c3nnc(-c4ccc(F)cc4)c-3cn(Cc3cccc(F)c3)c2cc1OC` was tested, and the outcome [1] was “inactive”, the fluorescence, percent of control (lower = inhibition) [2] was 38.2% and the GTP binding, percent of control [3] was 86.4%. The outcome [4] was “inactive”, the GTP binding signal, raw median fluorescence (lower = inhibition) (MCF (arbitrary fluorescence units)) [5] was 293 and the outcome [6] was “inactive”.
For `COc1cccc(CNCc2sc(C(=O)O)cc2C)c1`, the outcome [1] was “inactive”, the fluorescence, percent of control (lower = inhibition) [2] was 62.1% and the GTP binding, percent of control [3] was 87.2%. For the same compound, the outcome [4] was “inactive”, the GTP binding signal, raw median fluorescence (lower = inhibition) (MCF (arbitrary fluorescence units)) [5] was 33.8 and the outcome [6] was “inactive”.
`Cc1cc(NCc2ccccn2)n2c(nc3ccccc32)c1C#N` was tested, and the outcome [1] was “inactive”, the fluorescence, percent of control (lower = inhibition) [2] was 42.7% and the GTP binding, percent of control [3] was 87.9%. The outcome [4] was “inactive”, the GTP binding signal, raw median fluorescence (lower = inhibition) (MCF (arbitrary fluorescence units)) [5] was 192 and the outcome [6] was “inactive”.
In the case of `O=C(Nc1nc(-c2ccc(S(=O)(=O)N3CCCC3)cc2)cs1)c1cccs1`, the outcome [1] was “inactive”, the fluorescence, percent of control (lower = inhibition) [2] was 83.9% and the GTP binding, percent of control [3] was 135%. For the same compound, the outcome [4] was “inactive”, the GTP binding signal, raw median fluorescence (lower = inhibition) (MCF (arbitrary fluorescence units)) [5] was 164 and the outcome [6] was “inactive”.
For `N#C/C(=C/c1ccc(N2CCCCCC2)o1)c1ccc(Cl)cc1`, the outcome [1] was “inactive”, the fluorescence, percent of control (lower = inhibition) [2] was 127% and the GTP binding, percent of control [3] was 205%. The outcome [4] was “inactive”, the GTP binding signal, raw median fluorescence (lower = inhibition) (MCF (arbitrary fluorescence units)) [5] was 210 and the outcome [6] was “inactive”.

— PubChem BioAssay
